Laboratory results from PubChem BioAssay (NCI).
This is part of a sample that, as a whole, favours compounds with a hit. Of some 83,000 tested, about 20% had one in any assay.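 Treatment: one concentration, 48 hours, 96-well format. Scoring: percent growth, with anything below 10 considered active.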 Calls of active or inactive are those of the source.

Assays:
Test in all cases: NCI-60 one-dose screen, 48 h (100 = growth as untreated, 0 = no growth, -100 = all killed)
[1] = tested on: NCI-H322M lung; conditions: 10 µM
[2] = tested on: HOP-62 NSCLC; conditions: 10 µM
[3] = tested on: A549/ATCC NSCLC; conditions: 10 µM
[4] = tested on: COLO 205 colon; conditions: 10 µM
[5] = tested on: DU-145 prostate; conditions: 10 µM
[6] = tested on: MALME-3M melanoma; conditions: 10 µM
[7] = tested on: SF-268 CNS; conditions: 10 µM
[8] = tested on: SF-295 CNS; conditions: 10 µM
[9] = tested on: SF-539 CNS; conditions: 10 µM
[10] = tested on: UACC-257 melanoma; conditions: 10 µM
[11] = tested on: M14 melanoma; conditions: 10 µM
[12] = tested on: HCT-15 colon; conditions: 10 µM
[13] = tested on: HT29 colon; conditions: 10 µM
[14] = tested on: SNB-75 CNS; conditions: 10 µM
[15] = tested on: SNB-19 CNS; conditions: 10 µM
[16] = tested on: SK-MEL-5 melanoma; conditions: 10 µM
[17] = tested on: UACC-62 melanoma; conditions: 10 µM
[18] = tested on: SK-MEL-28 melanoma; conditions: 10 µM
[19] = tested on: SK-MEL-2 melanoma; conditions: 10 µM
[20] = tested on: HL-60(TB) leukemia; conditions: 10 µM unless noted

Measured: growth

CC(C)N=C([Se])NC(=O)c1ccccc1
active: [1] -3.38% | [2] 8.36% | [3] 8.83% | [4] -11.7% | [5] -74.6% | [6] -24.7% | [8] -23.9% | [9] -82.9% | [10] -36.2% | [11] -65.2% | [12] 1.65% | [14] -49.5% | [16] -57.1% | [17] -35.3% | [18] -43.9% | [19] -40% | [20] -15.4%
inactive: [7] 14.3% | [13] 12.5% | [15] 11.4%

CC12CCC3(CCC(=O)NCCCNc4ccnc5cc(Cl)ccc45)[C@@](C)(OO[C@]3(C)O1)O2
inactive: [1] 27.5% | [3] 25.3% | [4] 36.7% | [5] 38.2% | [6] 17.5% | [10] 51.1% | [13] 10.7% | [16] 14.2% | [17] 11.1% | [18] 33.4% | [19] 23.3% | [20] 14.9%
active: [2] -6.39% | [7] 5.01% | [8] -1.94% | [9] -65.6% | [11] -2.43% | [12] 6.51% | [14] -4.41% | [15] 7.99%

CC(=C\C(=O)Oc1ccc2c3c1OC1C(O)CCC4(O)C(C2)N(CC2CCC2)CCC314)/C=C1\CCCc2ccccc21 (stereo not given)
active: [10] -36.8% | [11] -51.4% | [12] 7.2% | [13] 8.3% | [17] -16.4%
inactive: [1] 69.9% | [2] 85.6% | [3] 48.9% | [4] 39.4% | [5] 82.1% | [6] 34.6% | [7] 73.5% | [8] 63.2% | [9] 67.8% | [14] 59.8% | [15] 70.5% | [16] 45.5% | [18] 17.1% | [19] 84.3% | [20] 17.9%

C[C@H]1[C@@H](Oc2ccc(-c3cn(-c4ccnc5cc(Cl)ccc45)nn3)cc2)O[C@@H]2OC3(C)CC[C@H]4[C@H](C)CC[C@@H]1[C@@]24OO3
inactive: [1] 69.3% | [2] 46.3% | [3] 35.2% | [5] 51.6% | [6] 13.7% | [7] 46.3% | [8] 37.6% | [9] 30.5% | [10] 41.1% | [11] 31.8% | [12] 12.8% | [13] 22.3% | [14] 61.6% | [15] 40.4% | [16] 20.3% | [17] 21.2% | [18] 33.3%
active: [4] -50% | [19] 7.17%

O=C(/C=C/c1cccc(Br)c1)c1nc2ccccc2n1Cc1ccc(Br)cc1
inactive: [1] 51.9% | [3] 28% | [7] 26.8% | [14] 59.7%
active: [2] -42% | [4] -34.1% | [5] 4.37% | [6] -36.5% | [8] -19.7% | [9] -66% | [10] 6.73% | [11] -31.7% | [12] -78% | [13] -49% | [15] -67% | [16] -26.4% | [17] -82.5% | [18] -53.4% | [19] -42.3% | [20] -19.3%

COC(=O)C[C@](O)(CCCC(C)C)C(=O)O[C@H]1C(OC)=C[C@@]23CCCN2CCc2cc4c(cc2[C@@H]13)OCO4
inactive: [1] 25.4% | [2] 21.3%
active: [3] -7.85% | [4] -2.77% | [5] -3.16% | [6] -38.5% | [7] 3.83% | [8] -8.14% | [9] -47.7% | [10] -25.9% | [11] -46.4% | [12] -21.1% | [13] -22.7% | [14] -46.7% | [15] -27.7% | [16] -39% | [17] 0.442% | [18] -24.3% | [19] -0.0193% | [20] -28.7%

O=C(/C=C/c1ccc(Cl)cc1Cl)c1nc2ccccc2n1Cc1ccc(F)cc1
inactive: [1] 69.7% | [2] 58.2% | [3] 66.5% | [4] 83.6% | [5] 55.4% | [6] 69.1% | [7] 49.9% | [8] 60.6% | [9] 17.9% | [10] 66.3% | [11] 59.8% | [12] 11.8% | [14] 38.6% | [15] 57.7% | [16] 74.5% | [17] 40.1% | [18] 74% | [19] 94.7% | [20] 28%
active: [13] 7.3%

C=C1CCC2C3(C)COC(c4ccco4)OC3CCC2(C)C1CC(Sc1ccccc1)C1=CCOC1=O (stereo not given)
active: [20] -21.6%

O=C(O)CCCCCCCCCCN1C(=O)/C(=C/c2cnc(-c3ccc(Cl)cc3)s2)SC1=S
inactive: [20] 33.7%

CN1CCN(/C(=N\c2sc(-c3ccccc3)nc2-c2ccccc2)c2ccccc2)CC1
inactive: [20] 62.9%

Nc1nnc(-c2cncc(Br)c2)c(-c2c[nH]c3ccc(Cl)cc23)n1
inactive: [20] 64.3%

CCCCCCn1c(O)c(N=Nc2nc(-c3cc4ccccc4oc3=O)cs2)c2ccccc21
inactive: [20] 87.8%

CN(C)c1nc(NCCNS(=O)(=O)c2ccc(C(=O)/C=C/c3ccccc3)cc2)nc(N2CCOCC2)n1
inactive: [20] 33%

CCOC(=O)/C(F)=C/C1CC1CCc1ccc(OCC)cc1 (stereo not given)
inactive: [20] 101%

C=C1CCC2C3(C)COC(c4ccccc4F)OC3CCC2(C)C1C/C=C1/C(=O)OCC1O (stereo not given)
active: [20] -0.649%

O=S(=O)(Nc1cccc(-n2cnc3cc(-c4ccc(O)cc4)ccc32)c1)C1CC1
active: [20] -19.9%

COc1cc(C2CC(c3cc(OC)c(OC)c(OC)c3)=Nc3c(N)nc(N)nc3N2)ccc1Oc1nc(NCCO)nc(N2CCOCC2)n1 (stereo not given)
inactive: [20] 91.9%

COc1ccc(N(C)c2cc(C#N)nc3ccccc23)cc1/C=C/C(=O)NO
active: [20] -28.7%

COc1cc(/C=C/C(=O)c2ccc(F)cc2)ccc1Oc1nc(Nc2ccc(F)cc2)nc(N(C)C)n1
inactive: [20] 61.3%

N#CC1=C(c2ccco2)Nc2c(c(-c3ccccc3)nn2-c2ccccc2)C12C(=O)Nc1ccc(Cl)cc12 (stereo not given)
inactive: [20] 43.8%

COc1cccc2nc(Nc3cccc(NC(=O)c4ccc(CN5CCCN(C)CC5)c(C(F)(F)F)c4)c3)ccc12
active: [20] -54.3%

COC(=O)CC1CC1C1Cc2c(nc(N(C)S(C)(=O)=O)nc2C(C)C)-c2ccc(F)cc21 (stereo not given)
inactive: [20] 58.7%

O=C(CN1CCN(c2ncnc3c2cnn3-c2ccccc2)CC1)Nc1ccc(Cl)cc1
inactive: [20] 58.6%

CC(=O)C1=C(C)NC(SCC(=O)Nc2ccc(S(=O)(=O)Nc3cc(C)on3)cc2)=NC1c1ccccc1 (stereo not given)
inactive: [20] 100%

CCCSc1nc(Nc2ccc(S(N)(=O)=O)cc2)c(C#N)c(-c2cc(OC)c(OC)c(OC)c2)n1
active: [20] -40.3%

Cc1ccc(NCC(=O)Cn2cc(COc3ccc(C=Nc4cnc5ccccc5c4)cc3)nn2)cc1
inactive: [20] 101%

O=c1nc(-c2ccccc2)cc(-c2cc3ccccc3nc2Cl)[nH]1
active: [20] -34.7%

O=CNc1cccc(-n2cnc3cc(-c4ccc(O)cc4)ccc32)c1
active: [20] 8.14%

Nc1nn2c(-c3cc4cc(Br)ccc4oc3=O)ccnc2c1N=Nc1ccc(Br)cc1
inactive: [20] 98.5%

COC(=O)c1c(C(=O)OC)c2ccc3c4ccccc4ccc3n2c1C(=O)OC
inactive: [20] 111%

O=C(O)CCCCCCCCCCN1C(=O)/C(=C/c2cnc(-c3ccccc3)s2)SC1=S
inactive: [20] 63.6%

COc1ccc2[nH]c(O)c(N=NC(=O)c3ccc4nc(-c5ccc(Cl)cc5)[nH]c4c3)c2c1
inactive: [20] 88.5%

C=CC(=O)Nc1ccc(C(=O)/C=C/c2ccc(N(C)C)cc2)c(O)c1
active: [20] 1.03%

Cc1ccc(C(=O)Nc2cc(-n3cnc(F)c3)cc(C(F)(F)F)c2)cc1C#Cc1cnc2cccnn12
inactive: [20] 23.5%

O=c1[nH]c2ccc(Cl)cc2cc1CSc1ccc(Nc2nccc(-c3ccc4ccccc4c3)n2)cc1
inactive: [20] 91.4%

CCOC(=O)c1ccc(NC(=O)CSC(CC(=O)c2sc(Nc3ccccn3)nc2C)c2ccccc2F)cc1 (stereo not given)
active: [20] 2.8%

N#C/C(=C\c1ccc(N(c2ccccc2)c2ccccc2)cc1)C(N)=O
inactive: [20] 68.7%

O=C(Nc1ccc(Cl)c(C(F)(F)F)c1)N1CCN(c2cc(-c3cn(-c4ccccc4)nc3-c3cccc(O)c3)ccn2)CC1
active: [20] -34.3%

COc1cc(-c2ccc3ncnc(N4CCc5ccc(Cl)cc54)c3c2)cnc1Cl
active: [20] -8.13%

O=c1[nH]n(C(=S)N/N=C/c2ccc(F)cc2)c(=O)c2ccccc12
inactive: [20] 44.7%

COc1ccccc1NC(=O)N/N=C/c1c[nH]c2ccccc12
active: [20] 5.87%

COc1ccc(C(=O)c2c(N)c(C#N)cn2-c2ccc([N+](=O)[O-])cc2)cc1
inactive: [20] 97.5%

O=c1[nH]c2ccccc2cc1CSc1nccc(-c2ccc3ccccc3c2)n1
inactive: [20] 50.7%

CCCCCCCCc1ccc(C(=O)Nc2ccc(C)cc2C(=O)O)cc1C
inactive: [20] 102%

O=C(Cn1c(-c2ccccc2)nc2ccccc21)N=Nc1c(O)[nH]c2ccc(Br)cc12
inactive: [20] 42.4%

O=C1Nc2cc(-c3ccc(NS(=O)(=O)c4ccc(-c5ccccc5)cc4)cc3)ccc2/C1=C/c1ccc[nH]1
inactive: [20] 31%

Cn1cc(-c2cc(N)n3nc(-c4c[nH]c5ccc(Br)cc45)cc3n2)c2cccnc21
active: [20] -49.9%

Cc1ccc(C2CC(c3ccc(S(=O)(=O)NCCNc4nc(N(C)C)nc(N5CCOCC5)n4)cc3)=Nc3c(N)nc(N)nc3N2)cc1 (stereo not given)
inactive: [20] 35.8%
